# High-throughput results as filed in PubChem.
# Sm TGR block: S. mansoni TGR enzyme inhibition; purified TGR, DTNB reduction, TNB absorbance 405 nm; 360,000 compounds, 3% hits; Potency, µM (highest dose often 114 µM), inactives show at the highest dose activity change, negative = inhibition, most hits filed as inhibitors; Q962Y6; AID 485364; note: nearly all actives have a fitted effect of over 60% in size
#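 First, TGR (20 nM dispensed) and NADPH were mixed with compound. Second, a 15 min room-temperature incubation followed. Third, further NADPH and then DTNB were added to start the reaction. Finally, TNB absorbance was monitored kinetically.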
# AmpC inh no detg: blocks E. coli AmpC beta-lactamase in detergent-free assay. P00811. AmpC nitrocefin hydrolysis, absorbance 480 nm, 0.0001% Triton. Potency, µM (series often up to 57.1 µM), for inactives: at the top dose activity change, negative = inhibition, most hits filed as inhibitors. 330,000 compounds, 0.52% hits;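 note: plate controls were no compound for no effect and no enzyme for full effect; nearly all actives have a fitted effect of over 20% in size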
# Target sequence (P00811 whole entry, looked up): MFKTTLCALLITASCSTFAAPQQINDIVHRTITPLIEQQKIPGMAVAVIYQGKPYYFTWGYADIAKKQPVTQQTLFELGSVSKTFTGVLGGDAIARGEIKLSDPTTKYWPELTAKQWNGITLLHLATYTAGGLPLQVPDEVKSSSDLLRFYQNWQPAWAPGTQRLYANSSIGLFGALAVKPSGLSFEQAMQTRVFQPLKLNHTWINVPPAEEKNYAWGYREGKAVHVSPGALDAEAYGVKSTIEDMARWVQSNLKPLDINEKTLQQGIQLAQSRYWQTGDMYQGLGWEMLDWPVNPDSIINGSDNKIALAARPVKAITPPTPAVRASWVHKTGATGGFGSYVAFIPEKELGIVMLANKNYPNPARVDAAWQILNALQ
#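 20 mM phosphate pH 7.0 + 0.01% (detergent screen) or 0.0001% Triton X-100; 5.3 nM AmpC reagent; cpd preinc 15 min RT; nitrocefin (800 uM stock) to start; A480 q20 s × 4 min; Activity was normalised to no-enzyme and no-compound control wells.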
# AmpC detergent: inhibitors of E. coli AmpC beta-lactamase with detergent | AmpC hydrolysis of nitrocefin, absorbance 480 nm, 0.01% Triton | Potency, µM (highest dose often 114 µM), inactives show at the top dose activity change, negative = inhibition, actives largely listed as inhibitors | 370,000 compounds, 0.041% hits | AID 485294;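 note: 0% = no-compound wells and -100% = no-enzyme wells; nearly all actives have a fitted effect of over 25% in size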
#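 AmpC (5.3 nM in the dispensed reagent) in 20 mM phosphate pH 7.0 with 0.01% (detergent screen) or 0.0001% Triton X-100 was preincubated with compounds for 15 min at room temperature. Nitrocefin was then added from an 800 uM solution, and hydrolysis was followed at 480 nm.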
# An asterisk follows results filed as active; ? = inconclusive; nt = not tested or not shown; ! = not active in a repeat; [ ] = dose if it differs, or a comment. An excerpt weighted towards active compounds, which were near 3.3% of everything screened. Calls come from the whole dose curve; as a rule, active = well fitted curve in the direction sought with a large enough effect; inconclusive = small, poorly fitted or top-dose-only effect, or another doubt; inactive = no such curve, though single readings can be large; an effect the other way counts as inactive or inconclusive. Unless noted, % is set by controls: 0 for no effect and ±100 for the full control effect; potency is the fitted concentration of half-maximal effect.
SMILES,Sm TGR block,AmpC inh no detg,AmpC detergent
COc1cccc(CN2C(=O)c3ccccc3Sc3ccc(C(=O)NCCc4ccc(Cl)cc4)cc32)c1,6%,nt,2%
O=C(C[n+]1cc(Br)cc(Br)c1)c1ccccc1,11µM*,-10%,1%
O=C(C1=C[C@@H](c2ccccc2)C[C@@H](OCc2ccc(CO)cc2)O1)N1CCOCC1,45µM*,46%,7%
CCOC(=O)C1CCN(C(=O)CSc2nccc(C)n2)CC1,-3%,-1%[2.29 µM],-2%
COC(=O)CCCC1=CC2=C(c3ccccc3)C(=O)C(C)(OC(=O)C3CCCC3)C(=O)C2=CN1Cc1ccc2c(c1)OCO2 (configuration not stated),18µM*,93%,-3%
CCOC(=O)C(C(=O)Nc1ccccc1)C1CCCCC1 (configuration not stated),-1%,-23%,?
O=C(c1ccccc1Cl)N1CCC(n2cccc2)CC1,-5%,91%,-9%
COc1ccccc1-c1c(C)nn2c(N3CCC(C)CC3)cc(C)nc12,7%,-11%,-2%
N#Cc1c(Cl)nsc1NN,-29%,1.4µM*,-3%
COC(=O)c1ccccc1NC(=O)CS(=O)(=O)Cc1nc(-c2ccc(C)cc2)oc1C,25µM*,-4%,-7%
CN(CC(=O)Nc1ncn[nH]1)S(=O)(=O)c1cc(Cl)ccc1Cl,-6%,4%,-9%
CCc1cc2cc(C)ccc2nc1SCC(=O)N1CCN(C(=O)c2ccco2)CC1,?,132%,-7%
COc1ccc(C)cc1NC(=O)C(NCC1CCCO1)c1ccccc1 (configuration not stated),5%,33%,0%
CN(CC(=O)Nc1ccccc1Cl)C(=O)COC(=O)c1ccc(Cl)nc1,2%,-14%,-9%
COc1ccccc1N1CCN(Cc2cc3c(cc2O)OCO3)CC1,1.8µM*,-10%,3%
Cc1cc(=O)[nH]c(SCC(=O)Nc2ccc(C(=O)O)cc2)n1,-3%,-3%,-2%
c1ccc(CNn2c(N3CCOCC3)nc3ccccc32)cc1,0%,0%,2%
CN(C)S(=O)(=O)c1ccc(S(=O)(=O)NCc2cccs2)cc1,0%,-10%,0%
O=C(CCS(=O)(=O)c1ccc2c(c1)NC(=O)CS2)NCCc1ccc(Cl)cc1,?,-29%,-11%
OC[C@@H](O)[C@H](O)C(/C=N/Nc1ccccc1)=N\Nc1ccccc1,20µM*,23%,-8%
CCCNC(=O)Nc1cccc(C(=O)OC)c1,2%,-3%,1%
N#CCCN(C(=O)CN1CCN(S(=O)(=O)c2ccc3c(c2)OCCO3)CC1)c1ccc(F)cc1,-9%,121%,4%
Cc1ccccc1NCC(=O)N/N=C/c1c(C)c(C(=O)c2ccc(Cl)cc2)n2ccccc12,-14%,?,-15%
CC1CCC(NC(=O)C2COc3ccccc3O2)CC1 (configuration not stated),?,-13%,5%
Cc1cc(=O)n(CC(=O)N2CCN(c3ccc(F)cc3)CC2)c2c1c(C)nn2C,1%,nt,-12%
SMILES,Sm TGR block,AmpC inh no detg,AmpC detergent
COc1ccc(-c2ccc(CCC(=O)O)n2-c2cc(Cl)ccc2O)cc1,?,nt,22%
Cc1c(C(=O)N/N=C/c2ccccn2)nnn1-c1nonc1N,1%,-2%,-12%
Cc1noc(C)c1CSCC(=O)Oc1ccc(N(C)S(=O)(=O)c2ccc(Cl)cc2)cc1,-4%,-21%,?
COc1ccccc1C(=O)NCc1ccc2c(c1)CCN2C(=O)c1ccncc1,-5%,nt,1%
CCOc1cc(C2c3c(n[nH]c3C)C(=O)N2c2ccc(Br)cc2)ccc1O (configuration not stated),11µM*,-15%,6%
Cc1cc(N2CCCCC2)ccc1C=C1C(=O)N(C)C(=S)N(C)C1=O,7.1µM*,-28%,-2%
O=C(CN1CCN(c2ccc(O)cc2)CC1)Nc1ccccc1C(=O)NCCc1ccccc1,40µM*,-1%,-7%
O=C(CCl)c1ccc2c(c1)CCN2C(=O)C1CCCCC1,1.3µM*,-27%,-2%
CCc1ccc(NC(=O)c2ccc(F)c(S(=O)(=O)N3CCN(c4cc(C)ccc4C)CC3)c2)cc1,-1%,nt,-4%
CC(C)(CNC(=O)c1cccc(S(=O)(=O)NCc2ccccc2)c1)N1CCOCC1,1%,-11%,3%
O=C(NC(=S)Nc1ccccc1)c1cccs1,7.9µM*,-18%,4%
Cc1ccc(NC(=O)c2sc3nc4n(c(=O)c3c2C)CCCCC4)c(Br)c1,-5%,nt,1%
CN(c1ccccc1C(=O)Nc1ccccc1C(=O)NCc1ccco1)S(C)(=O)=O,?,-18%,?
O=[N+]([O-])/C(C(Cl)=C(Cl)Cl)=C(/NC1CC1)Sc1ccccc1,4µM*,-1%,3%
CCCCC(=O)Oc1ccc2oc(-c3ccc(OC)cc3)cc(=O)c2c1,6%,nt,6%
COc1ccc(CCNC(=O)/C=C/c2ccco2)cc1,10µM*,-23%,?
Cc1ccccc1OCCC(=O)NNC(=O)COc1cccc(F)c1,nt,-8%,nt
CCOc1ccc(NC(=O)c2ccco2)cc1,-9%,-8%,-4%
Cc1ccc(C(=O)C2=C(O)C(=O)N(Cc3ccco3)C2c2ccc(N(C)C)cc2)o1 (configuration not stated),-23%,-43%,2%
Cc1cc(/C=C2/NC(=O)NC2=O)c(C)n1C,14µM*,0%,3%
COCCCN(C(=S)NC(=O)c1ccc(Br)cc1)c1c(N)n(Cc2ccccc2)c(=O)[nH]c1=O,-11%,5.6µM*,-2%
CCOC(=O)Cn1c(=O)oc2cc(S(=O)(=O)NCCCc3ccccc3)ccc21,-13%,-9%,?
CC(=O)c1cccc(NC(=O)C2=CC(c3ccc4c(c3)OCO4)=NS(=O)(=O)N2C)c1,1%,10µM*,-5%
COc1cc(C)c(NC(=S)Nc2cccc(Cl)c2C)cc1OC,1%,-8%,-1%
Cc1ccc(SCC(=O)n2nc(C)cc2C)cc1,2%,-14%,5%
SMILES,Sm TGR block,AmpC inh no detg,AmpC detergent
COc1ccc(C(C)=O)cc1COc1ccc(-n2cnnn2)cc1,20µM*,11%,-12%
O=C(NCC(c1ccco1)N1CCCCC1)c1cccnc1 (configuration not stated),-18%,-12%,-11%
CCOC(=O)C1=C(C)N=c2s/c(=C/c3cccc([N+](=O)[O-])c3O)c(=O)n2C1c1ccc(OC)cc1OC (configuration not stated),56µM*,-18%,-7%
CCCC(=O)NC(Nc1c(C)n(C)n(-c2ccccc2)c1=O)C(Cl)(Cl)Cl (configuration not stated),nt,1%,-4%
CCCCn1c(SCC(=O)NC(C)CC)nc2ccc(N3CCOCC3)cc2c1=O (configuration not stated),?,-6%,-2%
N[C@@H](Cc1cc(I)c(Oc2ccc(O)c(I)c2)c(I)c1)C(=O)O,50µM*!,3.2µM*!,?
CCCNC(=O)c1ccc2nc(-c3ccccc3)c(-c3ccccc3)nc2c1,-12%,?,1%
Cc1ccc2cc(C(c3nnnn3Cc3ccccc3)N3CCc4ccccc43)c(=O)[nH]c2c1 (configuration not stated),4%,-46%,-2%
